Data reported in the supplement of paper PMC6555819.

Columns and labels:
Assay in all cases: PBM binding z-score (relative to random genomic background probes); higher = stronger binding; sequences stand for … in GC…GCGATTGACAGCGTAGAATGAAGG
[1] = tested on: FXR:RXRa (NR concentration 270 nM, RXRa partner concentration 90 nM)
Procedure, shortened: (§1)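 Binding z-scores were set against random background probes. The data came from custom Agilent 4×180K protein-binding microarrays carrying double-stranded probes with 34-nt variable regions, incubated 1 h with ligand-free nuclear receptor dimers. Partner-specific antibodies detected binding, and scanned fluorescence was regression-normalized.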

[2] = tested on: LXRa:RXRa (NR concentration 270 nM, RXRa partner concentration 90 nM)
Procedure, shortened: as §1

[3] = tested on: LXRa homodimer (NR concentration 270 nM)
Procedure, shortened: as §1

[4] = tested on: LXRb:RXRa (NR concentration 270 nM, RXRa partner concentration 90 nM)
Procedure, shortened: as §1

[5] = tested on: LXRb homodimer (NR concentration 270 nM)
Procedure, shortened: as §1

[6] = tested on: PPARa:RXRa (NR concentration 270 nM, RXRa partner concentration 90 nM)
Procedure, shortened: as §1

[7] = tested on: PPARg:RXRa (NR concentration 180 nM, RXRa partner concentration 90 nM)
Procedure, shortened: as §1

[8] = tested on: PPARg:RXRa 270nM:90nM, anti-RXR (NR concentration 270 nM, RXRa partner concentration 90 nM)
Procedure, shortened: as §1

[9] = tested on: PPARg:RXRa 30nM:10nM, anti-RXR (NR concentration 30 nM, RXRa partner concentration 10 nM)
Procedure, shortened: as §1

[10] = tested on: PPARg:RXRa 90nM:30nM, anti-RXR (NR concentration 90 nM, RXRa partner concentration 30 nM)
Procedure, shortened: as §1

[11] = tested on: PPARg:RXRa DBDmut IVT, anti-RXR (DBD mutation: RXRa K156A/R161A, NR concentration 270 nM, RXRa partner concentration 90 nM)
Procedure, shortened: as §1

[12] = tested on: PPARg:RXRa IVT, anti-PPARg (NR concentration 270 nM, RXRa partner concentration 90 nM)
Procedure, shortened: as §1

[13] = tested on: PPARg DBDmut:RXRa IVT, anti-PPARg (DBD mutation: PPARg1 K132A/R137A, NR concentration 270 nM, RXRa partner concentration 90 nM)
Procedure, shortened: as §1

[14] = tested on: PPARg DBDmut IVT, anti-PPARg (DBD mutation: PPARg1 K132A/R137A, NR concentration 270 nM)
Procedure, shortened: as §1

[15] = tested on: PPARg homodimer (NR concentration 180 nM)
Procedure, shortened: as §1

[16] = tested on: PXR:RXRa (NR concentration 270 nM, RXRa partner concentration 90 nM)
Procedure, shortened: as §1

[17] = tested on: PXR homodimer (NR concentration 270 nM)
Procedure, shortened: as §1

[18] = tested on: RARa:RXR (NR concentration 270 nM, RXRa partner concentration 90 nM)
Procedure, shortened: as §1

[19] = tested on: RARa homodimer (NR concentration 270 nM)
Procedure, shortened: as §1

[20] = tested on: RARb:RXRa (NR concentration 270 nM, RXRa partner concentration 90 nM)
Procedure, shortened: as §1

| Sequence | PBM binding z-score [1] | PBM binding z-score [2] | PBM binding z-score [3] | PBM binding z-score [4] | PBM binding z-score [5] | PBM binding z-score [6] | PBM binding z-score [7] | PBM binding z-score [8] | PBM binding z-score [9] | PBM binding z-score [10] | PBM binding z-score [11] | PBM binding z-score [12] | PBM binding z-score [13] | PBM binding z-score [14] | PBM binding z-score [15] | PBM binding z-score [16] | PBM binding z-score [17] | PBM binding z-score [18] | PBM binding z-score [19] | PBM binding z-score [20] |
| --- | --- | --- | --- | --- | --- | --- | --- | --- | --- | --- | --- | --- | --- | --- | --- | --- | --- | --- | --- | --- |
| GCATATAGGTAATACAAGGTGAAAGTCCGATTGT | 2.2 | 2.59 | 0.161 | 0.649 | -0.271 | 1.68 | 1.37 | 1.36 | 0.636 | 0.931 | 4.15 | 3.2 | 1.3 | 0.902 | 0.296 | 0.502 | 0.135 | 0.993 | 0.75 | 0.523 |
| CAGCCTAGGTCAGAGCCAGTATAGGAGGAACGTT | 1.65 | 0.992 | -0.0153 | 0.607 | -0.514 | 1.69 | 0.786 | 0.566 | -0.211 | 0.234 | 1.93 | 1.53 | -0.412 | -1 | 0.951 | 0.261 | -0.164 | 0.723 | 0.33 | 3.08 |
| CGTCCAAGGTCATAGGAAGTCAGTGAAGACAGAT | 6.83 | 5.5 | 1.21 | 3.9 | 0.55 | 5.43 | 4.4 | 4.99 | 1.57 | 3.64 | 3.11 | 3.4 | 0.667 | -0.147 | 2.75 | 3.99 | 0.915 | 4.28 | 0.466 | 4.81 |
| CGTCCAAGGTCAATGCTAGGTCATTGAAAGCATT | 7.16 | 6.36 | 5.55 | 4.79 | 1.21 | 5.28 | 4.04 | 4.94 | 1.89 | 3.66 | 3.36 | 3.99 | 1.51 | 0.205 | 6.45 | 5.79 | 3.15 | 6.69 | 1.7 | 5.19 |
| CCTTACGGGTCAAGGGTATAGCACGGGTGGTACG | 5.14 | 3.24 | -0.107 | 2.59 | -0.218 | 5.12 | 5.03 | 5.23 | 2.3 | 4.37 | 1.83 | 3.8 | 0.361 | -0.594 | 3.73 | 2.9 | -0.229 | 4.27 | 0.518 | 3.98 |
| TCTTGTAGATCAATAGAGGTAAAGAAAGTGCGCT | 0.355 | 0.562 | -0.497 | 0.281 | -0.231 | 0.706 | -0.0447 | 1.14 | 2.57 | 1.62 | 1.51 | 0.822 | 0.0443 | 0.312 | -0.815 | 0.573 | 0.0758 | 0.505 | -0.142 | -0.0126 |
